Here are results for two compounds from the supplement of paper PMC12282887.

For this experiment, the system named is E. coli BW25113 marRABp lux reporter. The experiment is described as follows: promoter activity interaction Z-score (Lux/OD deviation from empty-vector control); higher = stronger promoter induction by the compound. On the procedure:
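E. coli BW25113 (wild type or ΔmarA/ΔsoxS/Δrob) carrying pTU175 luxCDABE promoter reporters was grown in LB in 384-well plates at 37°C with each of 94 compounds at 4 two-fold concentrations, in biological duplicates. Luminescence and OD600 were read every 30 min for 12 h and integrated as AUC over 8 h (0-8 h WT, 1-9 h mutants). Lux AUC was divided by OD AUC; the interaction score is the residual of a Huber robust fit of each promoter against the empty-vector control, then Z-transformed per promoter.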

± gives the standard deviation of the averaged measurements.

With `O=C(N[C@H](CO)[C@H](O)c1ccc([N+](=O)[O-])cc1)C(Cl)Cl` [Chloramphenicol], the “promoter activity interaction Z-score” value is, setting by setting: (0.12 µg/ml, genetic background: wild type) 0.131 ± 0.36; (0.12 µg/ml, genetic background: ΔmarA) 0.172 ± 0.061; (0.12 µg/ml, genetic background: Δrob) 0.31 ± 0.053; (0.12 µg/ml, genetic background: ΔsoxS) 0.215 ± 0.0078; (0.24 µg/ml, genetic background: wild type) 0.735 ± 0.19; (0.24 µg/ml, genetic background: ΔmarA) 0.695 ± 0.4. Further, the “promoter activity interaction Z-score” value runs as follows: (0.24 µg/ml, genetic background: Δrob) 0.342 ± 0.21; (0.24 µg/ml, genetic background: ΔsoxS) 0.497 ± 0.14; (0.48 µg/ml, genetic background: wild type) 1.43 ± 0.31; (0.48 µg/ml, genetic background: ΔmarA) 1.26 ± 0.45; (0.48 µg/ml, genetic background: Δrob) 0.873 ± 0.55; (0.48 µg/ml, genetic background: ΔsoxS) 1.19 ± 0.34. Besides, the “promoter activity interaction Z-score” value is, setting by setting: (1 µg/ml, genetic background: wild type) 0.553 ± 0.19; (1 µg/ml, genetic background: ΔmarA) -0.609 ± 0.26; (1 µg/ml, genetic background: ΔsoxS) 1.31 ± 0.5.

For `CC[C@H]1OC(=O)[C@H](C)[C@@H](O[C@H]2C[C@@](C)(OC)[C@@H](O)[C@H](C)O2)[C@H](C)[C@@H](O[C@@H]2O[C@H](C)C[C@H](N(C)C)[C@H]2O)[C@](C)(O)C[C@@H](C)C(=O)[C@H](C)[C@@H](O)[C@]1(C)O` [Erythromycin], the “promoter activity interaction Z-score” value is, setting by setting: (1.8 µg/ml, genetic background: wild type) 0.316 ± 0.064; (1.8 µg/ml, genetic background: ΔmarA) 0.0943 ± 0.048; (1.8 µg/ml, genetic background: Δrob) 0.109 ± 0.022; (1.8 µg/ml, genetic background: ΔsoxS) 0.268 ± 0.14; (3.7 µg/ml, genetic background: wild type) 0.459 ± 0.1; (3.7 µg/ml, genetic background: ΔmarA) 0.54 ± 0.35. Further, the “promoter activity interaction Z-score” value was found to be 0.617 ± 0.38 (3.7 µg/ml, genetic background: Δrob); 0.806 ± 0.22 (3.7 µg/ml, genetic background: ΔsoxS); 1.87 ± 0.21 (7.3 µg/ml, genetic background: wild type); 1.31 ± 0.22 (7.3 µg/ml, genetic background: ΔmarA); 1.34 ± 0.3 (7.3 µg/ml, genetic background: Δrob); 1.3 ± 0.3 (7.3 µg/ml, genetic background: ΔsoxS). Moreover, the “promoter activity interaction Z-score” value is, setting by setting: (14.7 µg/ml, genetic background: wild type) 2.2 ± 0.17; (14.7 µg/ml, genetic background: ΔmarA) 2.59.
